NALP1 yeast inh: NALP1 inhibition | AID 2071 | S. cerevisiae NALP1/ASC/caspase-1 growth, X-gal OD620, 72 h | 280,000 tested, 0.61% active | inhibition, % at 10 µM; in the data active = inhibition mostly above about 24%, no sharp cut-off; inactive = mostly below about 32%
tim23-1 inh: growth inhibitors of tim23-1 mutant yeast; S. cerevisiae tim23-1 growth, BacTiter-Glo luminescence, 24 h; 330,000 tested, 1.3% active; inhibition, % at 20 µM; AID 463212;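 active = growth inhibition of the mutant yeast at or above 50%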;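 note: temperature-sensitive mutant grown at 25 °C; plate controls were DMSO-treated mutant yeast for no effect and medium wells lacking yeast for full effect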
NLRP3 yeast inh: NALP3 inhibition in yeast | Yeast reconstituted NLRP3/ASC/caspase-1, beta-gal luminescence, 24 h | inhibition, % at 10 µM | 330,000 tested, 0.39% active | AID 2825;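 active = inhibition of 50% or more; inactive = inhibition below 50%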;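 note: plate controls were induced DMSO wells for no effect and uninduced yeast grown without galactose for full effect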
TIM10 inh: inhibits growth of TIM10 yeast strain. 330,000 tested, 1.4% active. AID 463195. inhibition, % at 10 µM. S. cerevisiae TIM10 strain growth, BacTiter-Glo luminescence, 24 h;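 active = inhibition of 40% or more at the single tested concentration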;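 note: wild-type TIM10 isogenic control strain grown at permissive 25 °C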
tim10-1 inh: inhibits growth of tim10-1 mutant yeast | S. cerevisiae tim10-1 ts strain growth, BacTiter-Glo, 24 h | 330,000 tested, 2.2% active | inhibition, % at 20 µM | AID 463190;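 active = inhibition of at least 40%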;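 note: mutant grown at 25 °C; 0% = DMSO wells with yeast and 100% = wells holding no yeast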
tim10-1 confirm: tim10-1 yeast growth inhibition, confirmed | shares compounds with tim10-1 inh | S. cerevisiae tim10-1 ts strain growth, BacTiter-Glo, 24 h | inhibition, % at 20 µM | 7,400 tested, 56% active | AID 463213;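 active = inhibition of yeast growth at or above a set limit in either of two repeat tests at 20 µM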;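 note: tim10-1 mutant grown at permissive 25 °C to find synthetic lethal compounds; 0% = DMSO yeast wells and 100% = medium wells without yeast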
tim10 confirm: confirmation of TIM10 yeast growth inhibitors | shares compounds with TIM10 inh | S. cerevisiae tim10 strain growth, BacTiter-Glo luminescence, 24 h | inhibition, % at 10 µM | 4,600 tested, 63% active | AID 463215;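 active = inhibition of yeast growth at or above a set limit in either of two replicates at 10 µM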;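 note: this counterscreen used the strain with wild-type TIM10; 0% = yeast with DMSO and 100% = medium wells lacking yeast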
tim23-1 conf: tim23-1 yeast growth inhibition, confirmed; shares compounds with tim23-1 inh; S. cerevisiae tim23-1 growth, BacTiter-Glo luminescence, 24 h; inhibition, % at 20 µM; 4,400 tested, 83% active;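 active = inhibition above about 39% in either of two replicate wells at 20 µM, limit read from the data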;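 note: temperature-sensitive tim23-1 mutant grown at 25 °C; 0% = DMSO wells with yeast and 100% = medium wells without yeast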
Active calls of the source: *; nt = no result shown. The list is not random: actives were taken first. Their share in the collection is about 4.1%.

SMILES | NALP1 yeast inh | tim23-1 inh | NLRP3 yeast inh | TIM10 inh | tim10-1 inh | tim10-1 confirm | tim10 confirm | tim23-1 conf
CCCc1nc2oc3cc(OC)ccc3c(=O)c2c(=O)n1CCc1ccccc1 | -3 | 45 | 20 | 2 | 15 | nt | nt | nt
COc1ccc(/C(N)=N/OC(=O)c2cccc([N+](=O)[O-])c2C)cc1 | 19 | 72* | 12 | 83* | 65* | 53* | 78* | 60*
COC(=O)C1CCN(C(=O)COC(=O)CSc2ccc(C(N)=O)cc2[N+](=O)[O-])CC1 | nt | 12 | 12 | -6 | 3 | nt | nt | nt
S=c1[nH]nc(C2CCCCC2)n1/N=C/c1ccccc1Cl | 8 | 64* | 23 | 27 | 58* | 29* | nt | 61*
O=C(Nc1ccccc1C(=O)N1CCCCC1)c1ccccc1C(F)(F)F | -3 | -6 | 1 | 4 | 3 | nt | nt | nt
NS(=O)(=O)c1ccc(NC(=O)COC(=O)COc2cccc(C(F)(F)F)c2)cc1 | 17 | 7 | 16 | 1 | -19 | nt | nt | nt
Cc1nn2c(-c3ccncc3)nnc2c2ccccc12 | 24 | 52* | 17 | 76* | 57* | 65* | 74* | 43*
N#Cc1cccc2c1-c1ccccc1/C2=N/NC(N)=S | -2 | 40 | 21 | 47* | 52* | 41* | 56* | nt
CCOC(=O)/C(=C\c1ccc(Cl)cc1)c1nc2sc(C)c(C)c2c(=O)[nH]1 | 44* | 72* | 28 | 44* | 48* | 49* | 13 | 61*
COc1ccc(S(=O)(=O)Nc2cc(SCC(=O)O)c(O)c3ccccc23)cc1 | 19 | 58* | 25 | 33 | 44* | 28 | nt | -17
NC(=O)CSc1nnnn1-c1cccc(Cl)c1 | 19 | 6 | 10 | 12 | 8 | nt | nt | nt
COc1cccc2cc(C(=O)CS(=O)(=O)c3ccc(C)cc3)c(=O)oc12 | 4 | 37 | 9 | -4 | 33 | nt | nt | nt
CC(=O)N1CCCC(N2CCN(c3cccc(C(F)(F)F)c3)CC2)C1 (stereo unspecified) | 28 | 1 | 9 | -4 | -23 | nt | nt | nt
O=C(Oc1ccccc1C(=O)Nc1ccccc1)c1ccc(Br)c([N+](=O)[O-])c1 | 30 | 61* | 47 | 52* | 47* | 51* | 35* | 74*
COc1ccc(-c2cc3nc(C)cc(N)n3n2)cc1 | 9 | 54* | 14 | 47* | 62* | 44* | 14 | 64*
Cc1ccc(C)c(/C=C2\N=C(c3ccccc3F)OC2=O)c1 | 16 | 53* | 9 | 46* | 40* | 57* | 53* | 54*
COc1ccc(CC(=O)NNC(=S)Nc2ccccc2)cc1Cl | -6 | 3 | 16 | 1 | 8 | nt | nt | nt
O=C(CCn1nc(-c2ccc(Cl)cc2)ccc1=O)N1CCN(c2ccccc2)CC1 | 14 | 6 | 9 | 3 | 21 | nt | nt | nt
COc1ccc(/C=N/NC(=O)C(=O)/C=C2\NC3(CCCC3)Cc3ccccc32)cc1 | 21 | 54* | 9 | 37 | 42* | 31* | nt | 36
Cc1oc(-c2ccc3ccccc3c2)nc1CN(C)C(C)c1ccncn1 (stereo unspecified) | -13 | 7 | 9 | 14 | 13 | nt | nt | nt
COc1ccc(C(=O)ON=C2CCN(c3ccc([N+](=O)[O-])cc3)CC2)cc1 | 15 | 54* | 22 | 64* | 58* | 48* | 65* | 71*
CN(C)CCCN(C(=O)c1nc2ccccc2s1)c1nc2ccc(F)cc2s1 | nt | 18 | 10 | 12 | -3 | nt | nt | nt
Fc1ccccc1-c1nc(NC2CCCC2)c2ccccc2n1 | 25 | 67* | 10 | 52* | 52* | 50* | 48* | 75*
CCCc1nc(SCC(=O)c2ccc(F)cc2)c2ccccc2n1 | 5 | 11 | 8 | -32 | -14 | nt | nt | nt
CC(C)OC(=O)/C(C#N)=C\c1cccnc1 | -8 | 1 | 7 | 1 | 4 | nt | nt | nt
CC[n+]1c(/C=C2/C=C(C)CC(C)(C)C2)sc2ccc(OC)cc21 | 4 | 30 | 15 | 34 | 29 | nt | nt | nt

Assay outcomes (PubChem)
